Shiga inhibitor = A qHTS for Small Molecule Inhibitors of Shiga Toxin. Vero cells, Shiga toxin protein synthesis inhibition reporter. inhibition, % at 38.7 µM. actives 9.2% (n = 290,000). AID 2315, 2010; in the data active = inhibition mostly above about 28%, no sharp cut-off; inactive = mostly below about 43%; note: 0% is about no effect
VACV Venus inh = qHTS for Stage-Specific Inhibitors of Vaccinia Orthopoxvirus: Venus Reporter Primary qHTS; Vaccinia virus Venus reporter expression, fluorescence; Potency, µM (highest dose often 36.5 µM), without a hit: top-dose activity change, negative = inhibition, hits mostly inhibitors; actives 0.46% (n = 330,000); AID 720580, 2013; calls by dose curve; tested in A549 cells; note: potency is the fitted concentration of half-maximal effect; % is set by controls: 0 for no effect and ±100 for the full control effect; nearly all actives have a fitted effect of over 30% in size
Lassa entry inh = qHTS for Inhibitors of binding or entry into cells for Lassa Virus | Lassa virus pseudotype entry inhibition, cell reporter | Potency, µM (series often up to 37.9 µM), without a hit: top-dose activity change, negative = inhibition, hits mostly inhibitors | actives 1.2% (n = 300,000); calls by dose curve; tested in HEK293 cells; note: potency is the fitted concentration of half-maximal effect; % is set by controls: 0 for no effect and ±100 for the full control effect; nearly all actives have a fitted effect of over 50% in size
Cycloheximide cs = Cycloheximide Counterscreen for Small Molecule Inhibitors of Shiga Toxin. cell reporter, cycloheximide protein synthesis inhibition counterscreen. max response, %. AID 2314, 2010. actives 12% (n = 300,000); in the data active = max response mostly above about 13%, no sharp cut-off; inactive = mostly below about 14%; note: read at 38.3 µM for the half of the compounds with a filed dose; 0% is about no effect
VACV mCherry inh = qHTS for Stage-Specific Inhibitors of Vaccinia Orthopoxvirus: mCherry Reporter Primary qHTS; Vaccinia virus mCherry reporter infection, fluorescence; Potency, µM (highest dose often 36.5 µM), without a hit: top-dose activity change, negative = inhibition, usual class: inhibitors; actives 0.63% (n = 310,000); AID 720579, 2013; calls by dose curve; tested in A549 cells; note: potency is the fitted concentration of half-maximal effect; % is set by controls: 0 for no effect and ±100 for the full control effect; nearly all actives have a fitted effect of over 35% in size
Marburg entry inh = qHTS for inhibitors of binding or entry into cells for Marburg Virus. actives 1.8% (n = 300,000). Potency, µM (series often up to 37.8 µM), inactives show at the top dose activity change, negative = inhibition, hits mostly inhibitors. AID 540276, 2011. Marburg virus pseudotyped entry inhibition, cell reporter; calls by dose curve; tested in HEK293 cells; note: potency is the fitted concentration of half-maximal effect; % is set by controls: 0 for no effect and ±100 for the full control effect
Starred values were filed as active, the others as inactive; i = inactive; ? = inconclusive; nt = not tested or not shown; + = active, no number; [ ] = another dose, or the depositor's remark. Many of the other results were omitted from the sample, so hits are more common in it than they were.

SMILES	Shiga inhibitor	VACV Venus inh	Lassa entry inh	Cycloheximide cs	VACV mCherry inh	Marburg entry inh
C/C(=N\NC(=O)c1ccc(N2CCCC2=O)cc1)c1ccccc1	17	-1%	-19%	-1	-8%	18%[46.1 µM]
CC(NC(=O)c1ccccc1NC(=O)c1ccco1)C(=O)O (centres undefined)	138*	nt	0%	76*	nt	?
O=C(N/N=C/c1ccncc1)c1cc(-c2ccc(Br)s2)[nH]n1	40	-14%	?	32*	-30%	?
COc1ccc(C2C(C(=O)c3ccccc3)N3c4ccccc4C=CC3C2[N+](=O)[O-])cc1 (centres undefined)	24	74%	-10%	22*	-1%	-29%[46.1 µM]
CN(C)/C=C(\C#N)c1nc2ccccc2[nH]1	26	-1%	14%	13	i	23%
CCc1nnc(N/N=C/c2cc(Br)c(O)cc2O)n1N	24*	?	?	13*	?	?
CN(Cc1cccnc1)C(=O)c1ccc2nc(Cc3ccccc3F)oc2c1	61*	nt	nt	43*	nt	nt
Cn1cnnc1Sc1ccc(CN2CCOc3ccc(C4=Cc5ccccc5CC4)cc3C2)o1	nt	-6%	nt	nt	-23%	nt
COc1cccc(O)c1CN1CCC2(CC1)c1ccccc1[C@@H](NC(=O)c1ccsc1)[C@@H]2OC	nt	-1%	nt	nt	-13%	nt
O=C(CCc1ccccc1)Nc1cccc([N+](=O)[O-])c1	25	-19%	13%[46.1 µM]	16	i	21%[46.1 µM]
CCOC(=O)N1CCN([C@@H]2OC(=O)c3ccccc32)CC1	nt	nt	nt	nt	nt	23%[46.1 µM]
Cc1ccc(C(=O)NC2CCS(=O)(=O)C2)cc1S(=O)(=O)N1CCCC1 (centres undefined)	-14	-14%	?	-2	i	-3%
Cc1cc(C(=O)NCC2CCC3(CCN(Cc4cccc(F)c4F)CC3)O2)n(C)n1 (centres undefined)	nt	-23%	nt	nt	-3%	nt
COCc1c(C(=O)N2CCC(N(C)C)C2)cnn1-c1ncc2c(n1)-c1ccccc1CCC2 (centres undefined)	nt	-2%	nt	nt	-10%	nt
O=C(N/N=C/c1cn(-c2cccs2)nc1-c1ccccc1)c1ccccc1O	94*	?	13µM*	49*	13µM*	16µM*
CSc1ccccc1C(=O)N1CCCC(CCC(=O)NCc2ccc(F)c(F)c2)C1 (centres undefined)	2	-27%	-6%	7	-30%	?
O=c1oc2ccccc2c(Nc2cc3ccccc3cc2O)c1[N+](=O)[O-]	111*	-20%	?	53*	?	?
CCc1ccc(NC(=O)NC2CCCCCCC2)cc1	119*	-3%	?	53*	-14%	?
Cc1ccoc1C(=O)Nc1cccc2ccccc12	24	nt	nt	31*	nt	nt
CS(=O)Cc1cc(Sc2ccccc2)nc(-c2cccnc2)n1 (centres undefined)	-8	3%	-10%	-3	-3%	?
Cc1cc(C)cc(C(=O)N2CCCCC2)c1	nt	-6%	22%[46.1 µM]	nt	i	?
N#Cc1ccc(NC(=O)c2cc(-c3cccs3)on2)cc1	-11	-8%	-17%[46.1 µM]	-2	-2%	-8%[46.1 µM]
CC(=O)Cc1nsc(Nc2ccc(Cl)cc2)n1	86*	11%	-19%	61*	-10%	?
CCOc1ccccc1C1C2CCCCC2(O)CCN1C(=O)c1cccs1 (centres undefined)	55*	-2%	2%	44*	-7%	?
CO/N=C/C(C#N)=C/c1ccc(OC)cc1	61*	-4%	5%[46.1 µM]	43*	i	17%[46.1 µM]
SMILES	Shiga inhibitor	VACV Venus inh	Lassa entry inh	Cycloheximide cs	VACV mCherry inh	Marburg entry inh
Cc1ccc(O)c(NC(=S)NC(=O)CC(C)C)c1	61*	?	?	59*	-15%	3%
COc1cccc(NC(=O)N2C3CCCC2CC(NC(=O)C(C)(C)C)C3)c1 (centres undefined)	-10	nt	nt	4	nt	nt
O=[N+]([O-])c1ccc(N2CCN(Cc3ccccc3)CC2)c2c1no[n+]2[O-]	nt	4%	nt	nt	?	nt
COc1ccc(CNC(=O)C2CCN(c3nnc(C)c4c(C)n(-c5ccc(C)cc5)nc34)CC2)cc1	nt	-14%	-3%[46.1 µM]	nt	-17%	nt
CC(=O)Nc1cccc(C(=O)/C=C/c2ccc(C)cc2)c1	12	?	?	17*	?	?
CN(Cc1nccs1)C(=O)C1CCC(=O)N(CCCc2ccccc2)C1 (centres undefined)	7	0%[7.34 µM]	nt	1	i[7.34 µM]	nt
O=C(Nc1ccc(CN2CCOCC2)cc1)c1cccs1	64*	nt	3%	27*	nt	?
COC(=O)c1nnn(-c2ccc(F)c(Cl)c2)c1C(=O)OC	-10	-4%	15%	1	i	5%[46.1 µM]
COc1cc(/C=C2\COC/C(=C\c3cc(OC)c(OC)c(OC)c3)C2=O)cc(OC)c1OC	44*	?	?	28*	?	?
CCC(=O)Oc1ccc2c(c1)O/C(=C\c1ccco1)C2=O	43*	-13%	1%[46.1 µM]	16*	i	9%[46.1 µM]
Cc1ccc(C)c(NC(=O)Cn2c(=O)n(CC3CCCO3)c(=O)c3ccccc32)c1 (centres undefined)	nt	-5%	8%[46.1 µM]	nt	-6%	3%[46.1 µM]
CCOc1nc(NCCO)nc(Nc2ccccc2F)n1	48	nt	nt	17*	nt	nt
Nc1nc(NC(=O)c2cccs2)nn1-c1ccccc1	84	-17%	-1%	30*	i	-26%
Cc1ccc(CNc2ccc(Cl)cc2[N+](=O)[O-])cc1	72*	-11%	4%	48*	i	7%
CCn1nc(C)cc1C(=O)N1CCC2(CC1)c1ccccc1[C@@H](NC(=O)c1cccnc1)[C@@H]2O	nt	-2%	nt	nt	-8%	nt
CC(C)CNC(=O)Nc1ccc(F)c(Cl)c1	40	-5%	-22%	26*	4%	-12%[46.1 µM]
O=C(NCC1(N2CCOCC2)CCCC1)c1cnn(-c2nccc(-c3cccs3)n2)c1C1CC1	nt	10%	nt	nt	-11%	nt
CS(=O)(=O)c1ccc(-c2csc(-c3cccnc3)n2)cc1	54	nt	nt	39*	nt	nt
CCNC(=O)C1CCCN(Cc2ccc(C(=O)OCC)cc2)CC1 (centres undefined)	nt	-1%	nt	nt	5%	nt
Cc1cccc(N(C)C(=O)C2CCN(S(=O)(=O)c3cccc4nonc34)CC2)c1	nt	-1%	-26%[46.1 µM]	nt	3%	nt
CCC1CN(Cc2cn[nH]c2-c2ccc(OC)cc2)Cc2cc(OC)ccc2O1 (centres undefined)	nt	-13%	nt	nt	-25%	nt
COc1ccccc1CCNC(=O)C(=O)NCC(c1ccco1)S(=O)(=O)c1ccccc1 (centres undefined)	nt	-13%	-15%[46.1 µM]	nt	-7%	nt
O=C(Nc1nc(-c2ccccc2)c(-c2ccccc2)s1)c1ccc(S(=O)(=O)N(CCCl)CCCl)cc1	-5	-11%	5µM*	-3	i	?
CCCCCN(CCCCC)C(=O)[C@H](CCC(=O)O)NC(=O)[C@H](Cc1ccc(OP(=O)(O)O)cc1)NC(C)=O	15	nt	nt	14	nt	nt

Bioassay records deposited in PubChem by National Center for Advancing Translational Sciences (NCATS).
